Screening results: PubChem, National Center for Advancing Translational Sciences (NCATS)
Shown are actives, neighbours in structure and some others; about 2.3% of the full set was active somewhere.
BCR signal inh – qHTS Assay to Find Inhibitors of Chronic Active B-Cell Receptor Signaling; Potency, µM (series often up to 46.1 µM), for inactives: top-dose activity change, negative = inhibition, hits mostly inhibitors; hit rate 0.05% among 340,000; AID 493014, 2011; ABC-DLBCL IkBa-CBG/CBR reporter, luminescence ratio, 4 h; active = well fitted inhibition curve with a large enough effect in the signal ratio, with a control signal flat, not every such curve was filed as active; inconclusive = small, poorly fitted or top-dose-only effect, or effect the other way, or a change in a side signal; the % refers to the signal ratio;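 note: plate controls were basal doxycycline-induced cells for no effect and cells given 10 µM MG132 for full effect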
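Cell line TMD8 (human ABC DLBCL), stably expressing tet-inducible CBG68-IkBa fusion and CBR; IMDM/0.5% FBS; cpd up to 46 uM; dox induction, 4 h, 37C/5% CO2; dual luminescence; green/red ratio; MG132 control.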
Abeta yeast res – qHTS for compounds that reverse cellular toxicity of Amyloid beta (A-beta) peptide in yeast: Primary Screen; AID 1347071, 2019; hit rate 0.063% among 410,000; Potency, µM (top dose mostly 46.1 µM), usual class: activators; yeast expressing A-beta42, growth rescue, OD600, 48 h; response scale: 0% DMSO, 100% iron-clioquinol control; note: nearly all actives have a fitted effect of over 55% in size
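Yeast growth medium received pinned compounds, then yeast cells expressing toxic A-beta were added; plates incubated at 30 C for 48 hr. Growth read as absorbance at 600 nm, normalized to DMSO and equimolar FeCl3 plus clioquinol controls.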
TDP43 rescue – qHTS of TDP-43 Inhibitors | TDP-43 expressing yeast growth rescue, BacTiter-Glo, 24 h | Potency, µM (titrated, usually from 46.1 µM), for inactives: at the top dose growth rescue (activation), hits mostly activators | hit rate 1.8% among 410,000; note: % of control where 0% means no effect; nearly all actives have a fitted effect of over 50% in size
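Luminescence from BacTiter-Glo reports growth of TDP-43-expressing yeast after 24 hr at 30 deg C with compound. Cells were raffinose-pregrown to mid-log, then seeded in galactose medium at OD600=0.02.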
FUS suppressor – qHTS for Suppressors of FUS Proteinopathy: Primary screen using FUS-linked yeast assay; S. cerevisiae FUS-expressing, growth rescue, OD600, 24 h; Potency, µM (series often up to 76.6 µM), most hits filed as activators; hit rate 0.24% among 390,000; AID 1347120, 2019;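 note: plate controls were DMSO vehicle for no effect and reference control for full effect; nearly all actives have a fitted effect of over 55% in size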
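FUS-expressing yeast, raffinose-pregrown, induced in 2% galactose minimal medium at OD 0.005; compounds in a dilution series, 24hr at 30C. Growth restoration read as absorbance at 600 nm. CP55940 positive control, DMSO negative.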
uPA surface inh – qHTS for Inhibitors of Cell Surface uPA Generation; cell surface uPA generation assay, qHTS; Potency, µM (top dose mostly 38.3 µM), for the others: top-dose activity change, negative = inhibition, actives largely listed as inhibitors; hit rate 0.31% among 330,000; AID 540303, 2011; active = well fitted inhibition curve with a large enough effect; inconclusive = small, poorly fitted or top-dose-only effect; inactive = no such curve, though single readings can be large or run the other way; tested in mouse RAW 264.7 cells; note: % is set by controls: 0 for no effect and ±100 for the full control effect; nearly all actives have a fitted effect of over 55% in size
aSyn yeast inh – qHTS of alpha-syn Inhibitors; Yeast expressing alpha-synuclein, growth rescue, BacTiter-Glo, 24 h; Potency, µM (doses to about 46.1 µM), without a hit: at the top dose growth rescue (activation), usual class: activators; hit rate 0.14% among 370,000; AID 652106, 2013; note: % of control where 0% means no effect; nearly all actives have a fitted effect of over 65% in size
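Readout is rescue of growth in alpha-synuclein-expressing yeast, so inhibitors of toxicity appear as activators. Growth after 24 hr at 30 deg C in galactose medium is quantified by luminescence.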
An asterisk follows results filed as active; i = inactive; ? = inconclusive; nt = not tested or not shown. Unless noted, calls come from the whole dose curve; as a rule, active = well fitted curve in the direction sought with a large enough effect; inconclusive = small, poorly fitted or top-dose-only effect, or another doubt; inactive = no such curve, though single readings can be large; an effect the other way counts as inactive or inconclusive. Potency is the fitted concentration of half-maximal effect.

SMILES | BCR signal inh | Abeta yeast res | TDP43 rescue | FUS suppressor | uPA surface inh | aSyn yeast inh
Cc1ccc(C(=O)Oc2oc(-c3ccco3)nc2C=Nc2ccc(Cl)cc2)cc1 | 4.1% | i | 6.31µM* | nt | -7.3% | 2.3%
C/C(=C\c1ccccc1)C(=O)Nc1nccs1 | 1.0% | i | 11.2µM* | i | -4.9% | -13.2%
C=Cc1ccc(Cn2nc(-c3ccccc3)ccc2=O)cc1 | -19.8% | i | 11.2µM* | ? | 0.5% | ?
COc1ccc(-c2cc(-c3ccccc3)c(C#N)c(S(C)=O)n2)cc1 (stereo unspecified) | ? | i | 17.8µM* | i | -13.0% | 5.9%
COCCn1c(SCC(=O)Nc2nnc(C)s2)nnc1-c1ccncc1 | 0.0% | i | -15.5% | i | nt | -0.7%
CN1CCN(C(c2ccccn2)c2cc(Cl)c3cccnc3c2O)CC1 (stereo unspecified) | 7.08µM* | i | -61.0% | i | ? | ?
COc1ccc(-c2cc(=Nc3ccc(C(=O)O)cc3)c3cc(C)ccc3o2)cc1 | ? | i | 17.8µM* | i | -5.3% | 11.0%
CCCCN(C)CCC(=O)Nc1ccc(F)c(F)c1 | -1.0% | i | 10.4% | nt | 2.2% | -1.7%
COc1cccc(/C=C2\Oc3cc(OCC(=O)N4CCCCC4)ccc3C2=O)c1OC | ? | i | ? | ? | 0.4% | 10.8%
Clc1ccc(-n2ncc3c(NCC4CCCO4)ncnc32)cc1 (stereo unspecified) | 12.2% | i | 11.2µM* | i | 10µM* | -8.5%
O=C1C=C(c2ccc3[nH]ccc3c2)C[C@@H](c2ccc(F)cc2)C1 | ? | i | ? | i | 9.3% | ?
NNC(=O)C1COc2cc3ccccc3cc2O1 (stereo unspecified) | -2.2% | i | 24.1% | i | -14.0% | -1.2%
O=C(Nc1nnc(-c2ccc(Cl)cc2)o1)Nc1ccccc1Cl | -3.3% | i | 22.8% | i | -1.3% | 1.0%
C/C(=N\O)c1ccc2c3ccccc3n(C)c2c1 | ? | i | 8.6% | i | -3.9% | -1.3%
Cc1c(C(=O)N(C)Cc2ccccc2)sc2nc(-c3ccc(F)cc3)cn12 | nt | i | 22.4µM* | ? | nt | nt
CS(=O)(=O)Oc1ccccc1/C=C1/N=C(c2ccc(F)cc2)OC1=O | -0.1% | i | 4.2% | nt | 0.2% | -0.3%
Cc1nc(N2CCCC2)ncc1C(=O)NCc1cccc(Cl)c1 | nt | i | 14.1µM* | i | nt | nt
COC(=O)c1sc(Nc2ccccc2)nc1C | ? | i | 12.6µM* | i | -5.5% | -13.5%
COC(=O)c1cc(NC(=O)c2cc(-c3ccccc3Cl)oc2C(F)(F)F)ccc1N1CCOCC1 | 15.1% | i | 20.7% | ? | ? | 12.0%
CCc1nc(Nc2ccccc2OC)c2oc3ccccc3c2n1 | ? | i | 12.6µM* | i | -6.6% | -2.3%
O=C(Nc1nnc(-c2cccs2)s1)C1CC1 | 7.2% | i | -16.5% | i | -1.6% | -0.1%
O=C(O)C1CC(=O)N(c2ccc(OCc3ccc(Cl)cc3Cl)cc2)C1 (stereo unspecified) | ? | i | -11.8% | i | nt | 3.0%
CC(C)(O)C#Cc1ccc(CN2CCN(C3CCCCC3)C(CCO)C2)cc1 (stereo unspecified) | -24.1% | i | 14.0% | i | 9.7% | 0.9%
CCCn1c(SCC(=O)Nc2cc(Cl)ccc2Cl)n[nH]c1=O | 3.3% | i | nt | i | -1.1% | 10.2%
CCCCN(C)c1ncnc2c1cnn2-c1cccc(Cl)c1 | ? | i | 12.6µM* | i | nt | nt
O=C(CCC(=O)c1cccs1)OCc1ccc([N+](=O)[O-])cc1 | 2.3% | i | 11.2µM* | i | -1.1% | -0.4%
O=[N+]([O-])c1nn(-c2ccc3c(c2)OCCO3)n(O)c1=NC1CCCCC1 | ? | i | 7.94µM* | i | -11.9% | 14.0%
